# Measured values taken from publication PMC7862700, “An all-to-all approach to the identification of sequence-specific readers for epigenetic DNA modifications on cytosine”.
# Key:
# Test in all cases: DAPPL (digital affinity profiling via proximity ligation, sequencing); 10 mM Tris-HCl pH 7.5, 50 mM NaCl, 1 mM DTT, 4% glycerol, room temperature, 30 min; GST-TFs on glutathione beads, 16-mer random dsDNA library, 0.1% formaldehyde crosslink after washing; high values mean tight binding
# FEV = biological target: T1, FEV (Homo sapiens, UniProt Q99581 1-238); conditions: protein: recombinant; tags: N-terminal GST; dsDNA, one strand shown
# T1 sequence: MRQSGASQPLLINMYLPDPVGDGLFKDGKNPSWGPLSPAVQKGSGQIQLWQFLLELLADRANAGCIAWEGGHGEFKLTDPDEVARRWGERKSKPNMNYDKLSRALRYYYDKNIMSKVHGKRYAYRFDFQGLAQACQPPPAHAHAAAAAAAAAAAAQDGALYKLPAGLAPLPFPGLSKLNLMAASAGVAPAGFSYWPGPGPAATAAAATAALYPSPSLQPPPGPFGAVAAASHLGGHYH
# Outline: (§1)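 Binding signal is defined as a hexamer's read frequency for one factor over its frequency for the tag-only sample. To obtain reads, GST-fused human transcription factors were expressed in yeast, captured on glutathione beads, barcoded with DNA and pooled with that sample. Pools met 200 nmole of a 16-mer random double-stranded DNA library in Tris/NaCl/DTT/glycerol buffer for 30 min at room temperature before washing, 0.1% formaldehyde crosslinking, proximity ligation (BsaI/T4 ligase, 1 h, 37 °C), PCR and Illumina NextSeq500 sequencing.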
# ETV5 = ETV5 (Homo sapiens, UniProt P41161 1-510); conditions: protein: recombinant; tags: N-terminal GST; dsDNA, one strand shown
# ETV5, sequence (P41161 whole entry): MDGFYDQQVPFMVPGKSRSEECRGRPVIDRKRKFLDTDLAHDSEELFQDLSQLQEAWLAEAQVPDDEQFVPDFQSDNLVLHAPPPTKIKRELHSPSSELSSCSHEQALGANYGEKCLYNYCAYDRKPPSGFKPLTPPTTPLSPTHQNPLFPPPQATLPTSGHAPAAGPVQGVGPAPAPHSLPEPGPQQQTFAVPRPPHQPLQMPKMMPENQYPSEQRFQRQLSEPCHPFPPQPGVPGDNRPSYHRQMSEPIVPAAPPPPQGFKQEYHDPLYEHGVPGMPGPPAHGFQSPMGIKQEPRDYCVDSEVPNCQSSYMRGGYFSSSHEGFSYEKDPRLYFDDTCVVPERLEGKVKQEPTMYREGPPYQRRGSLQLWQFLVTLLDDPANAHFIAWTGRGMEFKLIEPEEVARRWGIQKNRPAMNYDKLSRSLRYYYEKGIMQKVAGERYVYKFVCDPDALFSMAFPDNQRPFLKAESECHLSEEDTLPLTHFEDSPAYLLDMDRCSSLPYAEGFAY
# Outline: as §1
# HSF1 = HSF1 (Homo sapiens, UniProt Q00613 1-529); conditions: protein: recombinant; tags: N-terminal GST; chain copies: 3; dsDNA, one strand shown
# HSF1, sequence (Q00613 whole entry): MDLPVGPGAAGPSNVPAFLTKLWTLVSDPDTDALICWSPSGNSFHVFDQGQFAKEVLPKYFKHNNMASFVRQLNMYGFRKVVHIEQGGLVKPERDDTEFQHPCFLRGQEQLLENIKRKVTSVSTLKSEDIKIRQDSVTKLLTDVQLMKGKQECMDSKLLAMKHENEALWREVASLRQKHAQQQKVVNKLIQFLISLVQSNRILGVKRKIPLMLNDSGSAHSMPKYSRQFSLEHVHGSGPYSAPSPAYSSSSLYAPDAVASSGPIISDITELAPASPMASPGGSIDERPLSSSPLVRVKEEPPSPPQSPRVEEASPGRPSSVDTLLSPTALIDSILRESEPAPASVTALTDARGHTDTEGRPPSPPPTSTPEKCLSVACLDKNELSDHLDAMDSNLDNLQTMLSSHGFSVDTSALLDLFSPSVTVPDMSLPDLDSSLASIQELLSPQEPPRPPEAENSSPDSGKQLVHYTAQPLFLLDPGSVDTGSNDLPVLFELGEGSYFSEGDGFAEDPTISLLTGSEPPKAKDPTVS
# Outline: as §1
# SPIC = biological target: T2, SPIC (Homo sapiens, UniProt Q8N5J4 1-248); conditions: protein: recombinant; tags: N-terminal GST; dsDNA, one strand shown
# T2 sequence: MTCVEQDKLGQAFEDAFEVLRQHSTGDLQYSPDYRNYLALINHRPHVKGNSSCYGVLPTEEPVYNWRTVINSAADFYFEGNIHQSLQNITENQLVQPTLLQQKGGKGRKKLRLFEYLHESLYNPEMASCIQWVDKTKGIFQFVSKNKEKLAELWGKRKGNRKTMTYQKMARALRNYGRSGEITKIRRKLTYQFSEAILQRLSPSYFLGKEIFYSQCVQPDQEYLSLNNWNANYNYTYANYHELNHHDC
# Outline: as §1
# ELF4 = ELF4 (Homo sapiens, UniProt Q99607 1-663); conditions: protein: recombinant; tags: N-terminal GST; dsDNA, one strand shown
# ELF4, sequence (Q99607 whole entry): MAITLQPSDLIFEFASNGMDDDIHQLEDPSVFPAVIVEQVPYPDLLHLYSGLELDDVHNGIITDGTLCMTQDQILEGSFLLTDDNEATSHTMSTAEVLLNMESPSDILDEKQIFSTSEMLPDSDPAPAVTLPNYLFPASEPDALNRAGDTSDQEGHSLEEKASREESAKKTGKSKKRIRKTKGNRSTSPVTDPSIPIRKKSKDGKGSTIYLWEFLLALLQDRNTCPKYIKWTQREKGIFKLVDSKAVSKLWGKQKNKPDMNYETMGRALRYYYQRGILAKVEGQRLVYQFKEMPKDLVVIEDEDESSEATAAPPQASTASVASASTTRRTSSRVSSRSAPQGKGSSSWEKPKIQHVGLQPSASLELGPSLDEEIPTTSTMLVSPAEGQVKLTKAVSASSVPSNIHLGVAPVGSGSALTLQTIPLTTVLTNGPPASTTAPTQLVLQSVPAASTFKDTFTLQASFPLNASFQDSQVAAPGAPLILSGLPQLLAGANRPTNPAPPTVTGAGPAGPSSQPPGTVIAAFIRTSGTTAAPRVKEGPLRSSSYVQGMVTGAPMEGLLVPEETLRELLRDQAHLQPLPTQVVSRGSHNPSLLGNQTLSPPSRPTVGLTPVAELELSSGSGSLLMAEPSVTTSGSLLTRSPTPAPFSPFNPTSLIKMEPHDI
# Outline: as §1
# ELK4 = biological target: T3, ELK4 (Homo sapiens, UniProt P28324-2 1-405); conditions: protein: recombinant; tags: N-terminal GST; dsDNA, one strand shown
# T3 sequence: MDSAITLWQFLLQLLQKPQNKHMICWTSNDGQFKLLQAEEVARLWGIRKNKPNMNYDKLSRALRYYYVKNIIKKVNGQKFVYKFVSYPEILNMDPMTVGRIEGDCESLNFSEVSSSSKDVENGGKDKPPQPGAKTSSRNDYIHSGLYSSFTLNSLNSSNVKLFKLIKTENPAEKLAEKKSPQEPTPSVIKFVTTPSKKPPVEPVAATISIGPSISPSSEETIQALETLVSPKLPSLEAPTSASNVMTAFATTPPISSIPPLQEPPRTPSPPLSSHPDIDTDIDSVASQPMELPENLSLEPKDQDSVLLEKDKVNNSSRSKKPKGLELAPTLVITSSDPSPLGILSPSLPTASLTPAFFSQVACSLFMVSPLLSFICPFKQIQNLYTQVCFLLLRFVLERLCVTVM
# Outline: as §1
# ETV2 = biological target: T4, ETV2 (Homo sapiens, UniProt O00321 1-342); conditions: protein: recombinant; tags: N-terminal GST; dsDNA, one strand shown
# T4 sequence: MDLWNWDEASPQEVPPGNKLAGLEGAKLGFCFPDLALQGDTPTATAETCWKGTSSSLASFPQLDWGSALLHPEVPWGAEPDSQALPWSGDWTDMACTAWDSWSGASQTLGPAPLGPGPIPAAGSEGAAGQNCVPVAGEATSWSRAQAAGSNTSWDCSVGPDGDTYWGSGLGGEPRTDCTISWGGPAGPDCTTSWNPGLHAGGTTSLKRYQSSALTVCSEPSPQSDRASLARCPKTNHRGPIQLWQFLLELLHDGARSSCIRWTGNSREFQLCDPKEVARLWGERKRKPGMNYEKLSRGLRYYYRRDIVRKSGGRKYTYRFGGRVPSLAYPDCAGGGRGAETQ
# Outline: as §1
# ELF3 = biological target: T5, ELF3 (Homo sapiens, UniProt P78545 1-371); conditions: protein: recombinant; tags: N-terminal GST; dsDNA, one strand shown
# T5 sequence: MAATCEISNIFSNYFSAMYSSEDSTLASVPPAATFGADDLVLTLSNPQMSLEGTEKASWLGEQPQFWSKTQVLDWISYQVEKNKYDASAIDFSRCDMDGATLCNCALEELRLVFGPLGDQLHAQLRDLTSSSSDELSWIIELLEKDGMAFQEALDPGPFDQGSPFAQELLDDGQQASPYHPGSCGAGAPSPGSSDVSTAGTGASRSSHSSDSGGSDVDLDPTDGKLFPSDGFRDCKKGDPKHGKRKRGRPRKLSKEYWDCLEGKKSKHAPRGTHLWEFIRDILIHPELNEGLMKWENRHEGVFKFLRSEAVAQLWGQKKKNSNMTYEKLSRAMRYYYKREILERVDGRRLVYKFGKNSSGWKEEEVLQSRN
# Outline: as §1
# CRX = CRX (Homo sapiens, UniProt O43186 1-299); conditions: protein: recombinant; tags: N-terminal GST; dsDNA, one strand shown
# CRX, sequence (O43186 whole entry): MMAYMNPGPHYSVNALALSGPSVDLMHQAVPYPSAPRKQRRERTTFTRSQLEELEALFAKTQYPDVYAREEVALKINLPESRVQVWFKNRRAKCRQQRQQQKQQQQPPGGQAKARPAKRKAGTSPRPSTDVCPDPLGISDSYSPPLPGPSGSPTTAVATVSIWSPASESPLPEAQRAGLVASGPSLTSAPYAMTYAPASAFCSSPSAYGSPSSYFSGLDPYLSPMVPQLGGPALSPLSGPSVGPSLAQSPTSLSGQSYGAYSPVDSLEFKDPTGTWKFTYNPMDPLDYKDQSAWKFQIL
# Outline: as §1
# ETV1 = ETV1 (Homo sapiens, UniProt P50549 1-477); conditions: protein: recombinant; tags: N-terminal GST; dsDNA, one strand shown
# ETV1, sequence (P50549 whole entry): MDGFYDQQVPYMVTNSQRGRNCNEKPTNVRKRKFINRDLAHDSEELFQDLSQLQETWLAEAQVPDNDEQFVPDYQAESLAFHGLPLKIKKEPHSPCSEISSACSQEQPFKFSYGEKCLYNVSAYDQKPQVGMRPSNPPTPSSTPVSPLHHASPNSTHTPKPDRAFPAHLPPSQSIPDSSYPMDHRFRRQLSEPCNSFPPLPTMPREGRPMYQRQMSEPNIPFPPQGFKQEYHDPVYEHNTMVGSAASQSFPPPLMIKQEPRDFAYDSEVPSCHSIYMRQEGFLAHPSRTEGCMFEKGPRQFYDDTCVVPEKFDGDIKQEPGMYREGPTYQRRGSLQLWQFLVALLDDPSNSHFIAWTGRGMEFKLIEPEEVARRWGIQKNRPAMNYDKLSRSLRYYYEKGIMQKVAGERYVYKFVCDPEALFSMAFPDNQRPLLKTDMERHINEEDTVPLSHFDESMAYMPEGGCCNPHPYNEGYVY
# Outline: as §1
# ERF = biological target: T6, ERF (Homo sapiens, UniProt P50548 1-548); conditions: protein: recombinant; tags: N-terminal GST; dsDNA, one strand shown
# T6 sequence: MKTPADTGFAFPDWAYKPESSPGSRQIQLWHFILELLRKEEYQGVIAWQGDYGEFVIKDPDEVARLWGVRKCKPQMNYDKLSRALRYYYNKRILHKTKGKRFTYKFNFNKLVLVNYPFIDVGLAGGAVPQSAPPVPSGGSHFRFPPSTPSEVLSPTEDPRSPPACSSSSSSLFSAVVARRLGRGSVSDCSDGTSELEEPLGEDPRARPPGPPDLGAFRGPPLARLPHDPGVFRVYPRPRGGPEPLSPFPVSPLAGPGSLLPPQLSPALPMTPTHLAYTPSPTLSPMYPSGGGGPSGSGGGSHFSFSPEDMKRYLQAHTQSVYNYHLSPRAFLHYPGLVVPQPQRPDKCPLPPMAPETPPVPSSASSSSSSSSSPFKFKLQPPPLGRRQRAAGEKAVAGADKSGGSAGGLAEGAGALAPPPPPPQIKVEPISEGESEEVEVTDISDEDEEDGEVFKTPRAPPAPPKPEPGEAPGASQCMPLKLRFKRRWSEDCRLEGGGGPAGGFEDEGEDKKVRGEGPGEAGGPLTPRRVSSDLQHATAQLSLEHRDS
# Outline: as §1
# ETV3L = biological target: T7, ETV3L (Homo sapiens, UniProt Q6ZN32 1-361); conditions: protein: recombinant; tags: N-terminal GST; dsDNA, one strand shown
# T7 sequence: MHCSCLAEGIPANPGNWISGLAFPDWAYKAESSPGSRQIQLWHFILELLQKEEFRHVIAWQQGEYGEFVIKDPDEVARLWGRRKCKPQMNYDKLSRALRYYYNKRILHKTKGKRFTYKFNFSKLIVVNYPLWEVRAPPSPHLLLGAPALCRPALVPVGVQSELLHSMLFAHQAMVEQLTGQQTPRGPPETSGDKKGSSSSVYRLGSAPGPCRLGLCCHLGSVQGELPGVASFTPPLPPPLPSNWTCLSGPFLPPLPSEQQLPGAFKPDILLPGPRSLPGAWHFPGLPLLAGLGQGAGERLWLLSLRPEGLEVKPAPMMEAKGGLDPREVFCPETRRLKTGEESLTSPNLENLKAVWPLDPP
# Outline: as §1
# ETS2 = biological target: T8, ETS2 (Homo sapiens, UniProt P15036 1-469); conditions: protein: recombinant; tags: N-terminal GST; dsDNA, one strand shown
# T8 sequence: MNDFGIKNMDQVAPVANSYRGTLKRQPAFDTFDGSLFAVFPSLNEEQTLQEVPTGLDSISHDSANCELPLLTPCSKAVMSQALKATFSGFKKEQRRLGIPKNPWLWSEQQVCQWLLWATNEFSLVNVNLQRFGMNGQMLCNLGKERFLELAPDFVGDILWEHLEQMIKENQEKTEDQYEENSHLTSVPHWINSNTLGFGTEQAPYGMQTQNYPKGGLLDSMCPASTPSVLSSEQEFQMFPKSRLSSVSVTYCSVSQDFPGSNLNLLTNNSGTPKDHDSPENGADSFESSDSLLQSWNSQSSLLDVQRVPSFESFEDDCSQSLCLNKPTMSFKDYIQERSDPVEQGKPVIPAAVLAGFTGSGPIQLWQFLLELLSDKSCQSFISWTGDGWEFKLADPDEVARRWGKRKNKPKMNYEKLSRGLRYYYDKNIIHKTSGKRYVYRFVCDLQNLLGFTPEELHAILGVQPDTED
# Outline: as §1
# SPDEF = biological target: T9, SPDEF (Homo sapiens, UniProt O95238 1-335); conditions: protein: recombinant; tags: N-terminal GST; dsDNA, one strand shown
# T9 sequence: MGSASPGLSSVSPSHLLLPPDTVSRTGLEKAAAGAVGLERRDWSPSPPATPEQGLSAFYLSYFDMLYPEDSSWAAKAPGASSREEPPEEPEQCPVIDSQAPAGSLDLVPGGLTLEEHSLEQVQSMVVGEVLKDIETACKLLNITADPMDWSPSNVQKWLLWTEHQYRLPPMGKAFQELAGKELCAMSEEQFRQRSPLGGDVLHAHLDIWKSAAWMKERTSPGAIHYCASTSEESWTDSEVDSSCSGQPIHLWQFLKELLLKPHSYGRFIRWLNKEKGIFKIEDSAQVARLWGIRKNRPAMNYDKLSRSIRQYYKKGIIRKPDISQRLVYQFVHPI
# Outline: as §1
# ETV7 = biological target: T10, ETV7 (Homo sapiens, UniProt Q9Y603 1-341); conditions: protein: recombinant; tags: N-terminal GST; dsDNA, one strand shown
# T10 sequence: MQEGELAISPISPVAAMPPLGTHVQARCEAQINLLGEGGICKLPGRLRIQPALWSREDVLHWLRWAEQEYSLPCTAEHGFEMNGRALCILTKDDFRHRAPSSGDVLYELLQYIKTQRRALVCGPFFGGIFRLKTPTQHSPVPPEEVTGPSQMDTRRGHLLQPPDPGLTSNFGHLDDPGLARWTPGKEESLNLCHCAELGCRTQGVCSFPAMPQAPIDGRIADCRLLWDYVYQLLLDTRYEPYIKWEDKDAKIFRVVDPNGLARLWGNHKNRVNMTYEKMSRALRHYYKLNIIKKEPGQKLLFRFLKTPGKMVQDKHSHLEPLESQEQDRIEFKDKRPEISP
# Outline: as §1
# ELF5 = biological target: T11, ELF5 (Homo sapiens, UniProt Q9UKW6-2 1-255); conditions: protein: recombinant; tags: N-terminal GST; dsDNA, one strand shown
# T11 sequence: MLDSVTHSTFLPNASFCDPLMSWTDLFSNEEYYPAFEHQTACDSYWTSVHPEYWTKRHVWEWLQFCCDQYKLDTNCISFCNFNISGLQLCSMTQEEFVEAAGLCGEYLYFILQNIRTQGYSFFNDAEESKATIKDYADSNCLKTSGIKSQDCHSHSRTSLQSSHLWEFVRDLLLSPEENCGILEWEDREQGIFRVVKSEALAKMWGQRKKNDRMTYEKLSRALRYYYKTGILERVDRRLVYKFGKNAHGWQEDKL
# Outline: as §1
# ETV3 = biological target: T12, ETV3 (Homo sapiens, UniProt P41162-2 1-143); conditions: protein: recombinant; tags: N-terminal GST; dsDNA, one strand shown
# T12 sequence: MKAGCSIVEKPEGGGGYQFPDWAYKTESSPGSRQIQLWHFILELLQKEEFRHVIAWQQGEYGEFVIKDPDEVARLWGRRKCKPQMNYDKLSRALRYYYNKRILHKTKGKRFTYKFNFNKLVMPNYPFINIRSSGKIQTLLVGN
# Outline: as §1
# ETV6 = ETV6 (Homo sapiens, UniProt P41212 1-452); conditions: protein: recombinant; tags: N-terminal GST; dsDNA, one strand shown
# ETV6, sequence (P41212 whole entry): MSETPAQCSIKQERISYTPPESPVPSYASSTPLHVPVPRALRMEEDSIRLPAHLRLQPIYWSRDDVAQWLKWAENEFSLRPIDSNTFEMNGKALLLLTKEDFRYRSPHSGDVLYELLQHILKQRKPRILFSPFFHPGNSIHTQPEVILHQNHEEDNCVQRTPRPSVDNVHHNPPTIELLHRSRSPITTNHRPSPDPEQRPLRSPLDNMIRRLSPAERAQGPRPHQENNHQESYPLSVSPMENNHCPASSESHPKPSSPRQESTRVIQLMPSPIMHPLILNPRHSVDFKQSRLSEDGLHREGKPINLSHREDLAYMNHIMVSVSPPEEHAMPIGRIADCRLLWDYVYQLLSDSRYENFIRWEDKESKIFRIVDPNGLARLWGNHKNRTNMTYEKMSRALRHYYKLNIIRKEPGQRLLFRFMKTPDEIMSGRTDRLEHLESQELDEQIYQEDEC
# Outline: as §1
sequence,measurement,setting,value
TACTTC,binding signal,FEV,"4.27 fold enrichment (6-mer frequency, TF over GST control)"
same,binding signal,ETV5,"3.65 fold enrichment (6-mer frequency, TF over GST control)"
same,binding signal,HSF1,"1.43 fold enrichment (6-mer frequency, TF over GST control)"
same,binding signal,SPIC,"3.27 fold enrichment (6-mer frequency, TF over GST control)"
same,binding signal,ELF4,"3.17 fold enrichment (6-mer frequency, TF over GST control)"
same,binding signal,ELK4,"3.03 fold enrichment (6-mer frequency, TF over GST control)"
same,binding signal,ETV2,"3.6 fold enrichment (6-mer frequency, TF over GST control)"
same,binding signal,ELF3,"3.4 fold enrichment (6-mer frequency, TF over GST control)"
same,binding signal,CRX,"1.48 fold enrichment (6-mer frequency, TF over GST control)"
same,binding signal,ETV1,"3.6 fold enrichment (6-mer frequency, TF over GST control)"
same,binding signal,ERF,"3.18 fold enrichment (6-mer frequency, TF over GST control)"
same,binding signal,ETV3L,"3.22 fold enrichment (6-mer frequency, TF over GST control)"
same,binding signal,ETS2,"3.64 fold enrichment (6-mer frequency, TF over GST control)"
same,binding signal,SPDEF,"4.31 fold enrichment (6-mer frequency, TF over GST control)"
same,binding signal,ETV7,"3.62 fold enrichment (6-mer frequency, TF over GST control)"
same,binding signal,ELF5,"4.77 fold enrichment (6-mer frequency, TF over GST control)"
same,binding signal,ETV3,"3.67 fold enrichment (6-mer frequency, TF over GST control)"
same,binding signal,ETV6,"4.67 fold enrichment (6-mer frequency, TF over GST control)"
